Measurements: PubChem BioAssay (Tox21)
Inconclusive results are not listed. A number with no mark means an inactive call. Calls of active or inactive are those of the source. The call rests on the fitted dose curve; in most records, active means well fitted cell-killing curve with a large enough effect in the repeat runs; inconclusive means weak or mixed curves, or effect the other way; inactive means flat fitted curve, though single readings scatter.

Experiment: cAMP Responsive Elements (CRE) small molecule agonists, cell-based qHTS assay: qHTS cell viability counter screen (AID 2060914); further: nearly all actives have a fitted effect of over 50% in size
Conditions: CRE-bla HEK293T viability, CellTiter-Glo luminescence, 5 h; series mostly up to 92.4 µM; activity change, negative = cytotoxicity: at the top concentration
Excerpt: National Center for Advancing Translational Sciences [NCATS]
Division of Preclinical Innovation [DPI]
U.S. Environmental Protection Agency [EPA]
National Institutes of Environmental Health Sciences [NIEHS]
National Toxicology Program [NTP]
U.S. Food and Drug Administration [FDA]
CREB (cyclic-AMP Responsive Element Binding Protein) is a cellular transcription factor. It binds to certain DNA sequences called cAMP Responsive Elements (CRE) and regulates the transcription of the genes. […] This cell line can be used to find agonists/antagonists of the cyclic AMP signaling pathway. The activation of the report gene under culture conditions can be detected by fluorescence intensity. This cell line has been used to screen the Tox21 10K compound library to identify agonists that induce oxidative stress. The cytotoxicity of the Tox21 compound library against the CRE-bla cell line was tested in parallel by measuring the cell viability using CellTiter-Glo assay (Promega, Madison, WI) in the same wells.
Tox21 Assay Protocol Summary:
CRE-bla Hek 293T cells were suspended in assay medium (DMEM containing 10% dialyzed FBS, 0.1 mM NEAA, 1 mM sodium pyruvate and 25 mM HEPES) and dispensed at 2,000 cells/5 uL /well into 1536-well black wall/clear bottom plates using a Multidrop Combi (ThermoFisher Scientific, Waltham, MA) dispenser. After the assay plates were incubated at 37 C/5% CO2 for 18 hrs, 23 nL of compounds dissolved in DMSO, positive controls or DMSO only was transferred to the assay plate by a pintool workstation (Kalypsys, San Diego, CA). After the plates were incubated at 37 C/5% CO2 for 3 hrs, 1 uL of LiveBLAzer B/G FRET substrate (Invitrogen, Carlsbad, CA) was added to each well using Bioraptr Flying Reagent Dispenser (FRD, Aurora Discovery, San Diego, CA). The plates were incubated at room temperature for 2 h, then fluorescence intensities were measured using an Envision plate reader (PerkinElmer, Shelton, CT) at Excitation 405nm, Emission 460nm and 530nm. The % activity was determined from the ratio of 460nm/530nm. For cell viability readout that measures cytotoxicity, 4 uL /well of CellTiter-Glo reagent was added into the assay plates using Bioraptr FRD. After 30 min incubation at room temperature, the luminescence intensity in the assay plates was measured using a ViewLux (PerkinElmer, Shelton, CT) plate reader.
On the % scale 0 is the no-effect control and ±100 the full control effect; potency means the concentration at half of the fitted maximal effect.

For `CCNc1ccccc1`, which “activity change, negative = cytotoxicity” value is on record?
Its value is 4.24%.

Which “activity change, negative = cytotoxicity” value does the source give for `CC1(COc2ccc(CC3SC(=O)NC3=O)cc2)CCCCC1` (stereo not given) here?
The value was -10.7% [at 42.5 µM].

Which “activity change, negative = cytotoxicity” value does the source give for `CC(C)=CCC/C(C)=C/C#N` here?
The value was 22.2%.

Which Potency does the source give for `CC(=O)CCC(=O)O` here?
Its Potency is “inactive”.

For `CC[C@H]1OC(=O)[C@H](C)[C@@H](O[C@H]2C[C@@](C)(OC)[C@@H](O)[C@H](C)O2)[C@H](C)[C@@H](O[C@@H]2O[C@H](C)C[C@H](N(C)C)[C@H]2O)[C@](C)(O)C[C@@H](C)/C(=N\OCOCCOC)[C@H](C)[C@@H](O)[C@]1(C)O`, which Potency is on record?
Its Potency is 36 µM (active).

Which “activity change, negative = cytotoxicity” value does the source give for `CC1=CCC(=C(C)C)CC1` here?
Its value is 3.88%.

Which “activity change, negative = cytotoxicity” value does the source give for `CC1=C(C)C(=O)C(C(CCCCCC(=O)O)c2ccccc2)=C(C)C1=O` (stereo not given) here?
Its value is -0.12% [at 42.5 µM].

Which “activity change, negative = cytotoxicity” value does the source give for `CCCCCCOC(=O)c1ccccc1` here?
The value was 1.47%.

With `CSCC[C@H](NC(=O)[C@H](Cc1c[nH]c2ccccc12)NC(=O)CCNC(=O)OC(C)(C)C)C(=O)N[C@@H](CC(=O)O)C(=O)N[C@@H](Cc1ccccc1)C(N)=O` as the compound, how does the “activity change, negative = cytotoxicity” value read?
Its value is -1.18% [at 42.5 µM].

With `CCCCCCCCCCCCCCCS(=O)(=O)Oc1ccccc1` as the compound, how does the “activity change, negative = cytotoxicity” value read?
The value was 0.974% [at 42.5 µM].

With `C=C(C)C(=O)OCCOC1CC2CC1C1C=CCC21` (stereo not given) as the compound, how does the “activity change, negative = cytotoxicity” value read?
Its value is -2.44%.

For `CC(=O)N(CC(O)CO)c1c(I)c(C(=O)NCCO)c(I)c(C(=O)NCC(O)CO)c1I` (stereo not given), which “activity change, negative = cytotoxicity” value is on record?
Its value is -7.59% [at 42.5 µM].

Which “activity change, negative = cytotoxicity” value does the source give for `Nc1c2c(nc3ccccc13)CCCC2O` (stereo not given) here?
The value was 16.7% [at 42.5 µM].

For `CC(C)Nc1ccc(NC(C)C)c2c1C(=O)c1ccccc1C2=O`, which “activity change, negative = cytotoxicity” value is on record?
The value was -8.23% [at 42.5 µM].

With `S=C(S)NCCNC(=S)S` as the compound, how does the “activity change, negative = cytotoxicity” value read?
Its value is -16.8%.

With `CCCCCCCCCCCCCCCCC(=O)O` as the compound, how does the “activity change, negative = cytotoxicity” value read?
Its value is 15.9% [at 42.5 µM].

Which “activity change, negative = cytotoxicity” value does the source give for `CCC(CO)(CO)[N+](=O)[O-]` here?
The value was -2.71%.

Which activity change, negative = cytotoxicity does the source give for `N=C(N)N1CCc2ccccc2C1` here?
The activity change, negative = cytotoxicity was 2.66% [at 8.39 µM].

With `CC(C)=C1CC[C@@H](C)CC1=O` as the compound, how does the “activity change, negative = cytotoxicity” value read?
Its value is 3.11%.

With `CC(C)OC(=O)c1cc2c(OCC(O)CNC(C)(C)C)cccc2[nH]1` (stereo not given) as the compound, how does the “activity change, negative = cytotoxicity” value read?
The value was 5.87% [at 42.5 µM].

With `OCc1cc(C(O)CNCCCCCCOCCCCc2ccccc2)ccc1O` (stereo not given) as the compound, how does the “activity change, negative = cytotoxicity” value read?
The value was 6.87% [at 42.5 µM].

For `CCOC(=O)[C@H](CCc1ccccc1)N[C@@H](C)C(=O)N1[C@H](C(=O)O)C[C@@H]2CCC[C@@H]21`, which “activity change, negative = cytotoxicity” value is on record?
The value was -2% [at 42.5 µM].

Which “activity change, negative = cytotoxicity” value does the source give for `CN=C(NC#N)Nc1ccc(C2=NNC(=O)CC2C)cc1` (stereo not given) here?
Its value is -2.74% [at 42.5 µM].

For `IC(I)I`, which “activity change, negative = cytotoxicity” value is on record?
The value was -1.81%.

Which “activity change, negative = cytotoxicity” value does the source give for `CC[N+](C)(CC)CC` here?
Its value is 13%.

Which “activity change, negative = cytotoxicity” value does the source give for `CC(=O)OC(C)C[N+](C)(C)C` (stereo not given) here?
The value was 2.75% [at 42.5 µM].

With `CCCCCCCC(=O)O` as the compound, how does the Potency read?
Its Potency is “inactive”.

With `COC(=O)c1cccnc1` as the compound, how does the Potency read?
The Potency was “inactive”.

With `CC1CCC(=O)C1=O` (stereo not given) as the compound, how does the “activity change, negative = cytotoxicity” value read?
Its value is -1.09%.

For `CCC(C)(C)C(=O)O`, which “activity change, negative = cytotoxicity” value is on record?
The value was 0.192%.

Which “activity change, negative = cytotoxicity” value does the source give for `CC(C)=CCC/C(C)=C\C#N` here?
The value was -3.87%.

With `CC[N+](CC)(CC)CCOC(=O)C(C1CCCC1)C1CCCC1` as the compound, how does the “activity change, negative = cytotoxicity” value read?
Its value is -8.01% [at 42.5 µM].

Which “activity change, negative = cytotoxicity” value does the source give for `CCOC(=O)c1ccc(OCCN2C[C@H](O)[C@@H](O)[C@H](O)[C@H]2CO)cc1` here?
Its value is 12% [at 42.5 µM].

With `CC1CC(=O)CC(C)(C)C1` (stereo not given) as the compound, how does the “activity change, negative = cytotoxicity” value read?
Its value is 7.96%.

With `CC(C)Cc1ccc(C(C)C(=O)O)cc1` (stereo not given) as the compound, how does the Potency read?
The Potency was “inactive”.

With `CC(C)COC(=O)c1ccc(O)cc1` as the compound, how does the “activity change, negative = cytotoxicity” value read?
Its value is -10.4%.

Which Potency does the source give for `C=CC(=O)OCC(CO)(COCC(COC(=O)C=C)(COC(=O)C=C)COC(=O)C=C)COC(=O)C=C` here?
The Potency was 42.7 µM (active).

With `Cc1cccc(C)c1OCC(C)N` (stereo not given) as the compound, how does the “activity change, negative = cytotoxicity” value read?
Its value is 9.24% [at 42.5 µM].

Which “activity change, negative = cytotoxicity” value does the source give for `C=CCCC(=O)O` here?
The value was 4.19%.

Which Potency does the source give for `CC(=O)OCCOCCOCCOC(C)=O` here?
Its Potency is “inactive”.
